Compound activity from PubChem BioAssay.
Sampled rows, rich in hits. Any-hit rate of the full collection: about 1.5%.
PLAP act – human PLAP activation; purified PLAP enzyme, luminescent substrate read-out; active compounds read high; activation fold at 20 µM; 1.2% of 96,000 active; AID 696; in the data active means activation fold above about 2
Mac1 fbg enh – CD11b/CD18-fibrinogen binding enhancement; P05107+P11215; K562 CD11b/CD18 adhesion to fibrinogen, ATPlite luminescence; activation, % at 10 µM; 0.07% of 93,000 active; AID 1499;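 active means 10 µM primary screen giving 50% or more activity, confirmed by 40% or more on retest at that dose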
HePTP inhibitor – inhibitors of human HePTP phosphatase. P35236. recombinant HePTP phosphatase activity, OD absorbance. inhibition, % at 20 µM. 0.64% of 110,000 active; in the data active means inhibition above about 50%;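 further: plate controls were vehicle for no effect and reference inhibitor for full effect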
Target sequence (P35236 whole entry, looked up): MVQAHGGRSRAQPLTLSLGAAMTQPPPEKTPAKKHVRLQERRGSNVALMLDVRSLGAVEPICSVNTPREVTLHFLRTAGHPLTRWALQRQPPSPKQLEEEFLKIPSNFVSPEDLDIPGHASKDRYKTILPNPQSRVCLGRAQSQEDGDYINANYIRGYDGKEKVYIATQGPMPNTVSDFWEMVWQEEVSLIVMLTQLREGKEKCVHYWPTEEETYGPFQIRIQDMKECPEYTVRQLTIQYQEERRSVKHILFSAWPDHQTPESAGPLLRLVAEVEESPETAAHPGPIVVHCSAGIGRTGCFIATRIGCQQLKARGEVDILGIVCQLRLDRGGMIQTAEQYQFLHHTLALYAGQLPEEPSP
Mac1 fbg inh – blocks human CD11b/CD18 adhesion to fibrinogen. 0.54% of 93,000 active. P05107+P11215. inhibition, % at 10 µM. K562 CD11b/CD18 adhesion to fibrinogen, ATPlite luminescence; Mn2+ added to activate the integrin;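 active means primary inhibition of 50% or more at 10 µM, then 40% or more on retest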
* = called active by the depositor; x = no result shown; ! = a repeat was not active.

SMILES | PLAP act | Mac1 fbg enh | HePTP inhibitor | Mac1 fbg inh
Cc1oc(-c2ccccc2F)nc1CN1CCC(C(=O)NC2CCCc3ccccc32)CC1 (centres undefined) | 2* | -2 | x | -3
CN(C(=O)CSc1nnc(Nc2ccccc2)s1)c1c(N)n(Cc2ccccc2)c(=O)[nH]c1=O | 2.1* | -4 | x | 7
O=C(COc1cccc(Cl)c1)N/N=C/c1c(Br)cc(Br)c(O)c1Br | x | x | 2 | x
O=C(O)CN1C(=O)/C(=C2\SC(=S)N(/N=C/c3cc([N+](=O)[O-])ccc3O)C2=O)c2ccccc21 | x | x | 102* | x
O=C(CN1CCCCCC1)N/N=C/c1cccs1 | 2.5* | 1 | x | -23
Cc1ccc(C23CC4CC(CC(C(=O)Nc5cccc(C(=O)O)c5)(C4)C2)C3)cc1 | x | x | 2 | x
O=C(Nc1nnc(C2CC2)s1)c1ccc(Cl)c(S(=O)(=O)N2CCc3ccccc3C2)c1 | x | -6 | x | 101
CCOC(=O)c1c(NC(=O)Cc2ccccc2)sc2c1CCCCC2 | x | x | -21 | x
CCCc1ccc(Oc2c(-c3ccc(O)c(C)c3O)n[nH]c2C)cc1 | 1.8 | -8 | -6 | 29
C/C(=N\NC(=O)c1ccccc1O)C1C(=O)c2ccccc2C1=O | 2.1* | 7 | x | 11
COc1cc(/C=C2/SC(=S)NC2=O)cc(Cl)c1OCc1cccc2ccccc12 | x | x | 102* | x
O=C(CSc1nc2[nH]ncc2c(=O)n1-c1ccccc1)c1ccc2c(c1)OCCO2 | 2.4* | 25 | 0 | 7
CCCCN(CCCNC(=O)c1ccc2nc(N3CCOCC3)sc2c1)Cc1ccccc1 | 2.2* | -5 | x | -4
c1ccc(Nc2nc3ccccc3[nH]2)nc1 | 2.2* | -2 | 9 | 14
COC(=O)c1c(NC(=O)C2CC=CCC2C(=O)O)sc2c1CCC(C(C)(C)C)C2 (centres undefined) | x | x | 0 | x
O=C(C1CN(S(=O)(=O)c2ccccc2)CCN1S(=O)(=O)c1ccccc1)N1CCCCCC1 (centres undefined) | 1.1 | 2 | 50*! | 8
COc1cccc(-n2cnc3cccc(N)c32)c1 | 1.2 | -1 | 92*! | 28
Cc1ccc(N2C(=O)C(=Cc3ccc(O)cc3)C(=O)N(c3ccc(C)cc3)C2=S)cc1 | x | x | 2 | x
CCOc1ccc(C(=O)Nc2ccc3oc(-c4ccncc4)nc3c2)cc1Cl | x | x | 98* | x
Cc1ccc(C)n1-c1ccc(Cl)c(C(=O)O)c1 | x | x | 104* | x
CC(C)OC(=O)c1cccc(C(=O)OCc2ccco2)n1 | 1.2 | -4 | 1 | 4
CCC(=O)Nc1sc2c(c1C(=O)Nc1cccc3ccccc13)CCC(C)C2 (centres undefined) | x | x | 4 | x
CCc1[nH]nc2c1C1(CCN(C(=O)c3ccccc3)CC1)C(C#N)=C(N)O2 | 1.5 | -8 | 6 | -9
COc1cc(/C=N/N=C2/NC(=O)C(CC(=O)Nc3cccc(Cl)c3Cl)S2)ccc1O (centres undefined) | x | x | 2 | x
CCOC(=O)C1=C(O)/C(=C/c2ccco2)SC1=Nc1ccc(C)cc1 | x | x | -11 | x
SMILES | PLAP act | Mac1 fbg enh | HePTP inhibitor | Mac1 fbg inh
CCCc1cc(=O)oc2c(CN3CCCC3)c(O)c(Cl)cc12 | 2.9* | -2 | 3 | 1
O=C(COc1cccc2ccccc12)NNC(=O)Cc1ccc(Cl)cc1 | x | x | -11 | x
CN(C)Cc1nc2c(c(=O)[nH]1)C1(CCCCC1)Cc1ccccc1-2 | 1.7 | -3 | 3 | 7
Cc1ccc(S(=O)(=O)C(C#N)c2nc3ccccc3nc2N2CC(C)OC(C)C2)cc1C (centres undefined) | 1.4 | -9 | 6 | 90*
Fc1cccc(CSc2nc3ccncc3[nH]2)c1 | x | x | 5 | x
O=C(Nc1cccc(Cl)c1)c1cccc(NC(=S)Nc2ccc(F)cc2)c1 | x | x | 104* | x
Cc1occc1C(=O)N/N=C/C1CC=CCC1 (centres undefined) | x | x | -6 | x
O=C(O)c1cccc(-c2ccc(/C=N/Nc3ccc([N+](=O)[O-])cn3)o2)c1 | x | x | 102* | x
Cc1onc(-c2ccccc2Cl)c1C(=O)N1CCN(c2ccccc2)CC1 | 1.4 | 0 | 2 | 1
COc1ccccc1OCCCCN1CCN(c2ccccc2OC)CC1 | 2.2* | -1 | x | -5
O=C(NNC(=O)C1CCCO1)c1ccc(Cl)cc1 (centres undefined) | 2.2* | -1 | -2 | -35
Oc1c(C(c2ccco2)N2CCN(C(c3ccccc3)c3ccccc3)CC2)sc2ncnn12 (centres undefined) | 2.1* | 13 | -4 | -8
CCN(CC)c1ccc(/C=N/NC(=O)CCc2c(C)n[nH]c2C)cc1 | x | x | 6 | x
COc1ccc(CCNC(=O)c2cc(-c3cc(C)ccc3O)n[nH]2)cc1OC | 2.9* | 2 | x | -9
Cc1ccc2c(c1C)NC(C(=O)O)C1CC=CC21 (centres undefined) | 1.3 | 124 | x | -27
Cc1cc(-n2[nH]c(C)c(C)c2=O)nc(-c2ccccc2O)n1 | 2.5* | -2 | 4 | -6
COc1ccccc1OCc1ccc(C(=O)n2nc(C)c(Cl)c2C)o1 | 0.9 | -1 | 12 | -4
COc1ccc(-c2nc(C#N)c(NCc3cccnc3)o2)cc1OC | 1.1 | x | x | x
CN1C(=O)/C(=C2\SC(=S)N(C(CCC(=O)O)C(=O)O)C2=O)c2ccccc21 (centres undefined) | 0.9 | -1 | 11 | -3
C=CCn1c(SCc2nc3ccccc3[nH]2)nnc1-c1ccccn1 | 2* | 5 | -7 | 0
NS(=O)(=O)c1ccc(NCc2cc(Cl)ccc2OCc2ccccc2F)cc1 | 0.9 | -11 | x | 22
N#CC1=C(N)N=C(SCc2ccccc2)C(C(N)=O)C12CCCCC2 (centres undefined) | 1.4 | x | 2 | x
CC1(C)NN(c2ccccc2)C(=S)N1CN1CCOCC1 | x | x | 6 | x
COc1cc(C2/C(=C(\O)c3ccccc3)C(=O)C(=O)N2CCCCCC(=O)O)ccc1O (centres undefined) | x | x | -8 | x
N/C(=N\OC(=O)c1cccc(F)c1)c1cccnc1 | x | x | 6 | x
SMILES | PLAP act | Mac1 fbg enh | HePTP inhibitor | Mac1 fbg inh
COc1nc(Nc2ccccc2)nc(NC(C)(C)C)n1 | x | x | 3 | x
O=C(/C=C/c1ccc(F)cc1)N1CCN(c2cccc(Cl)c2)CC1 | x | x | 104* | x
CCc1nnc(NC(=O)c2ccc(Cl)c(S(=O)(=O)N3CCc4ccccc43)c2)s1 | 1.9 | -2 | x | 86*
O=C(/C=C/c1cccnc1)c1ccc(NC(=O)c2cccc(Br)c2)cc1 | 1 | 72* | x | -12
O=C(O)CNS(=O)(=O)c1ccc(Br)s1 | 1.6 | 6 | -6 | -7
COC(=O)C1=C(C)NC2=C(C(=O)CC(c3ccccc3)C2)C1c1ccccc1 (centres undefined) | x | x | -6 | x
O=C(/C=C/c1ccc2c(c1)OCO2)c1ccc(I)cc1 | x | x | 11 | x
Cc1nn(Cc2cccc(F)c2)c(C)c1NC(=O)c1ccc(COc2ccccc2Cl)cc1 | 2* | 1 | x | 0
CCN1CCc2c(sc(NC(=O)Nc3ccc(Cl)cc3)c2C(N)=O)C1 | x | x | 101* | x
C/C(=N\Nc1nc2c(s1)CCCC2)c1ccccc1 | 2.3* | 1 | x | 10
CCn1c(C)nc2cc(C(=O)n3cc(C(=O)c4cc(F)ccc4O)cn3)ccc21 | 2.1* | -1 | 6 | -4
COc1ccc(-c2noc(Cc3ccccc3OC)n2)cc1 | 1.2 | 0 | 3 | 2
COc1c(Cl)cc(Cl)cc1/C=c1/sc2nc3ccccc3n2c1=O | x | x | -15 | x
